Laboratory results published in PubChem BioAssay AID1159580 (chemical genetic matrix, 2015).
Screen size: about 5,500 compounds; about 2,000 (36%) were called active. Another 18% or so got no clear call; they are omitted. Rule as the data show it: active = normalized growth mostly below about 0.91 (no sharp cut-off); inconclusive = no clear call, values can overlap the other calls; inactive = mostly above about 0.92. This is one part of the list.

Experiment: chemical genetic growth profiling, strain panel (AID 1159580);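 also: tested at 20 µM; growth read once vehicle control cultures reached saturation at 30 °C; 1 = growth at the plate median or of vehicle wells; lower values mean less growth of the strain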
Conditions: growth OD

Measured: normalized growth

CN(C)CCc1c[nH]c2ccc(CS(=O)(=O)N3CCCC3)cc12
inactive: S. cerevisiae deletion strains, locus YJR075W, strain HOC1, stronger effect = lower value 1 | S. cerevisiae deletion strains, locus YKL009W, strain mrt4, stronger effect = lower value 0.992 | S. cerevisiae deletion strains, locus YKL068W, stronger effect = lower value 0.987 | S. cerevisiae deletion strains, locus YKL085W, strain MDH1 (second series), stronger effect = lower value 0.983 | S. cerevisiae deletion strains, locus YKL085W, strain MDH1, stronger effect = lower value 0.983 | S. cerevisiae deletion strains, locus YKL160W, strain elf1, stronger effect = lower value 1.03 | S. cerevisiae deletion strains, locus YKL190W, strain CNB1, stronger effect = lower value 1 | S. cerevisiae deletion strains, locus YKR001C, strain vps1, stronger effect = lower value 0.988 | S. cerevisiae deletion strains, locus YKR026C, strain gcn3, stronger effect = lower value 0.976 | S. cerevisiae deletion strains, locus YKR091W, strain srl3, stronger effect = lower value 1.01 | S. cerevisiae deletion strains, locus YLL001W, strain dnm1, stronger effect = lower value 0.971 | S. cerevisiae deletion strains, locus YLL026W, stronger effect = lower value 0.98 | S. cerevisiae deletion strains, locus YLL041C, strain sdh2, stronger effect = lower value 1 | S. cerevisiae deletion strains, locus YLR027C, strain aat2, stronger effect = lower value 0.997 | S. cerevisiae deletion strains, locus YLR039C, strain RIC1, stronger effect = lower value 0.971 | S. cerevisiae deletion strains, locus YLR058C, strain SHM2, stronger effect = lower value 0.991 | S. cerevisiae deletion strains, locus YLR102C, strain apc9, stronger effect = lower value 0.995 | S. cerevisiae deletion strains, locus YLR113W, strain HOG1, stronger effect = lower value 0.979 | S. cerevisiae deletion strains, locus YLR221C, strain rsa3, stronger effect = lower value 0.96 | S. cerevisiae deletion strains, locus YLR258W, strain gsy2, stronger effect = lower value 1 | S. cerevisiae deletion strains, locus YLR262C, strain YPT6 (second series), stronger effect = lower value 1 | S. cerevisiae deletion strains, locus YLR262C, strain YPT6, stronger effect = lower value 0.968 | S. cerevisiae deletion strains, locus YLR268W, strain sec22, stronger effect = lower value 0.971 | S. cerevisiae deletion strains, locus YLR320W, strain mms22, stronger effect = lower value 0.945 | S. cerevisiae deletion strains, locus YLR330W, strain CHS5, stronger effect = lower value 0.988 | S. cerevisiae deletion strains, locus YLR342W, strain FKS1 (second series), stronger effect = lower value 1.02 | S. cerevisiae deletion strains, locus YLR342W, strain FKS1, stronger effect = lower value 1.01 | S. cerevisiae deletion strains, locus YLR357W, strain rsc2, stronger effect = lower value 1.01 | S. cerevisiae deletion strains, locus YLR370C, strain arc18, stronger effect = lower value 0.992 | S. cerevisiae deletion strains, locus YLR371W, strain rom2, stronger effect = lower value 0.983 | S. cerevisiae deletion strains, locus YLR384C, strain iki3, stronger effect = lower value 0.983 | S. cerevisiae deletion strains, locus YLR418C, strain cdc73, stronger effect = lower value 0.959 | S. cerevisiae deletion strains, locus YML016C, strain PPZ1, stronger effect = lower value 0.987 | S. cerevisiae deletion strains, locus YML032C, strain rad52, stronger effect = lower value 0.99 | S. cerevisiae deletion strains, locus YML120C, strain ndi1, stronger effect = lower value 0.972 | S. cerevisiae deletion strains, locus YML124C, strain tub3, stronger effect = lower value 0.979 | S. cerevisiae deletion strains, locus YMR058W, strain fet3, stronger effect = lower value 0.976 | S. cerevisiae deletion strains, locus YMR078C, strain ctf18, stronger effect = lower value 0.986 | S. cerevisiae deletion strains, locus YMR125W, strain sto1, stronger effect = lower value 0.999 | S. cerevisiae deletion strains, locus YMR129W, stronger effect = lower value 0.98 | S. cerevisiae deletion strains, locus YMR205C, strain PFK2, stronger effect = lower value 0.967 | S. cerevisiae deletion strains, locus YMR223W, strain ubp8, stronger effect = lower value 0.996 | S. cerevisiae deletion strains, locus YMR231W, strain pep5, stronger effect = lower value 0.991 | S. cerevisiae deletion strains, locus YMR263W, strain SAP30, stronger effect = lower value 1.01 | S. cerevisiae deletion strains, locus YMR307W, strain GAS1, stronger effect = lower value 0.994 | S. cerevisiae deletion strains, locus YNL067W, strain RPL9B, stronger effect = lower value 1.03 | S. cerevisiae deletion strains, locus YNL071W, strain lat1, stronger effect = lower value 0.985 | S. cerevisiae deletion strains, locus YNL128W, strain TEP1, stronger effect = lower value 1 | S. cerevisiae deletion strains, locus YNL153C, strain GIM3, stronger effect = lower value 0.995 | S. cerevisiae deletion strains, locus YNL183C, strain NPR1, stronger effect = lower value 0.926 | S. cerevisiae deletion strains, locus YNL209W, strain ssb2, stronger effect = lower value 0.974 | S. cerevisiae deletion strains, locus YNL233W, strain BNI4, stronger effect = lower value 0.988 | S. cerevisiae deletion strains, locus YNL248C, strain rpa49, stronger effect = lower value 1.03 | S. cerevisiae deletion strains, locus YNL250W, strain rad50, stronger effect = lower value 0.986 | S. cerevisiae deletion strains, locus YNL271C, strain bni1, stronger effect = lower value 0.984 | S. cerevisiae deletion strains, locus YNL298W, strain CLA4, stronger effect = lower value 0.981 | S. cerevisiae deletion strains, locus YNL307C, strain MCK1, stronger effect = lower value 0.985 | S. cerevisiae deletion strains, locus YNL322C, strain KRE1 (second series), stronger effect = lower value 1.02 | S. cerevisiae deletion strains, locus YNL322C, strain KRE1, stronger effect = lower value 0.999 | S. cerevisiae deletion strains, locus YNR049C, strain mso1, stronger effect = lower value 0.997 | S. cerevisiae deletion strains, locus YNR052C, strain pop2, stronger effect = lower value 0.992 | S. cerevisiae deletion strains, locus YOL006C, strain TOP1, stronger effect = lower value 0.959 | S. cerevisiae deletion strains, locus YOL012C, strain htz1 0.726 | S. cerevisiae deletion strains, locus YOL147C, strain pex11, stronger effect = lower value 0.995 | S. cerevisiae deletion strains, locus YOR001W, strain rrp6, stronger effect = lower value 0.938 | S. cerevisiae deletion strains, locus YOR061W, strain CKA2, stronger effect = lower value 0.994 | S. cerevisiae deletion strains, locus YOR069W, strain VPS5, stronger effect = lower value 0.992 | S. cerevisiae deletion strains, locus YOR070C, strain gyp1, stronger effect = lower value 1 | S. cerevisiae deletion strains, locus YOR080W, strain dia2, stronger effect = lower value 1 | S. cerevisiae deletion strains, locus YOR083W, strain WHI5, stronger effect = lower value 1 | S. cerevisiae deletion strains, locus YOR106W, strain vam3, stronger effect = lower value 1.04 | S. cerevisiae deletion strains, locus YOR136W, strain idh2, stronger effect = lower value 0.983 | S. cerevisiae deletion strains, locus YOR144C, strain elg1, stronger effect = lower value 0.981 | S. cerevisiae deletion strains, locus YOR184W, strain ser1, stronger effect = lower value 0.989 | S. cerevisiae deletion strains, locus YOR231W, strain MKK1, stronger effect = lower value 0.957 | S. cerevisiae deletion strains, locus YOR265W, strain rbl2, stronger effect = lower value 0.99 | S. cerevisiae deletion strains, locus YOR270C, strain vph1, stronger effect = lower value 0.945 | S. cerevisiae deletion strains, locus YOR290C, strain snf2, stronger effect = lower value 1.02 | S. cerevisiae deletion strains, locus YOR316C, strain cot1, stronger effect = lower value 0.989 | S. cerevisiae deletion strains, locus YPL051W, strain arl3, stronger effect = lower value 1.02 | S. cerevisiae deletion strains, locus YPL055C, strain LGE1, stronger effect = lower value 1.02 | S. cerevisiae deletion strains, locus YPL078C, strain atp4, stronger effect = lower value 1.02 | S. cerevisiae deletion strains, locus YPL106C, strain sse1, stronger effect = lower value 1.02 | S. cerevisiae deletion strains, locus YPL240C, strain hsp82, stronger effect = lower value 0.985 | S. cerevisiae deletion strains, locus YPL241C, strain CIN2, stronger effect = lower value 1.03 | S. cerevisiae deletion strains, locus YPL256C, strain CLN2, stronger effect = lower value 0.959 | S. cerevisiae deletion strains, locus YPR119W, strain clb2, stronger effect = lower value 0.994 | S. cerevisiae deletion strains, locus YPR141C, strain kar3, stronger effect = lower value 0.983 | S. cerevisiae deletion strains, locus YPR163C, strain tif3, stronger effect = lower value 0.985 | S. cerevisiae deletion strains, locus YPR167C, strain met16, stronger effect = lower value 0.982 | S. cerevisiae deletion strains, strain wtn01, stronger effect = lower value 0.99 | S. cerevisiae strains, strain wild type, stronger effect = lower value 1.02
